# Assay results published in PubChem BioAssay.
# Several values for one entry are separate records, joined by “and”; a condition that tells them apart may be missing. Equal entries are not always repeated. Activity calls are given as the source filed them. Cut-off read from the data, not from the text of the source, unless noted: active = inhibition above about 80%; inactive = the rest.
# How the values were obtained:
# [1] = Wnt pathway potentiators raising nuclear beta-catenin – imaging, WNT3A-conditioned medium, mouse C2C12, NPC library, primary screen (AID 1117326; in the data active = nuclear beta-catenin stimulation mostly above about 4.2%, no sharp cut-off; inactive = mostly below about 10%); settings: stronger effect = higher value
# [2] = stimulators of insulin release from INS-1E, primary screen, cell-based, 5 mM glucose, NPC library (AID 1117329;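 active = compound raises insulin release from rat beta cells at 5 mM glucose, no numeric limit stated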); settings: rat INS-1E insulin secretion, at 10 µM, stronger effect = higher value
# [3] = growth inhibition of GSK3B-pretreated HCT116 cells – cell-based, CellTiter-Glo, 0.2 to 20 µM (AID 1117336;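 active = compounds lowering colon cancer cell viability after pretreatment blocking the GSK3B kinase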); settings: HCT116 viability after GSK3B inhibitor, at 20 µM, stronger effect = higher value
# [4] = inhibition of endothelial tube formation, primary screen, imaging, VEGF stimulated, CD31 staining, tube area, NPC library (AID 1117340;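 active = compound that reduces growth-factor-driven endothelial tube area in a mixed cell culture, no cutoff stated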); settings: VEGF-stimulated ADSC/ECFC co-culture, at 10 µM, stronger effect = higher value
# [5] = GLP1 release stimulators, primary, NCI-H716, NPC library (AID 1117341;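 active = compound raises GLP1 secretion from the human gut endocrine cells, with no numeric limit stated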); settings: NCI-H716 cells, at 10 µM, stronger effect = higher value
# [6] = HCT116 colon cancer cell growth inhibition, primary screen, CellTiter-Glo luminescence, NPC library (AID 1117342;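 active = compounds that lower survival of HCT116 colon cancer cells in the luminescence readout, no numeric limit stated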); settings: at 20 µM (top of the series)
# [7] = reduced SW480 viability measured with CellTiter-Glo, NPC library, primary (AID 1117343;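 active = compounds that lower viability of the colon cancer cells in the luminescence readout, with no numeric limit stated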); settings: CellTiter-Glo luminescence; at 20 µM (top of the series) unless noted
# [8] = NPC library primary testing for decreased DLD-1 cell viability via CellTiter-Glo (AID 1117346;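 active = compounds that lower survival of DLD-1 colon cancer cells in the luminescence readout, no cutoff given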); settings: DLD-1 viability, CellTiter-Glo luminescence; at 20 µM (top of the series)
# [9] = EMT-state selective cytotoxicity in co-culture – imaging, PC-3E GFP, TEM4-18 mCherry, primary screen (AID 1345086;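 active = compounds killing one labelled cell type while sparing the other, by normalised counts and ratio limits, not self-fluorescent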;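 for all read-outs here: cells exposed to compound for 72 h before imaging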;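 for red/green cell ratio (normalised): normalised mesenchymal count divided by normalised epithelial count so high means epithelial killing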); settings: PC-3E GFP / TEM4-18 mCherry co-culture, imaging cell counts, at 1 µM; for red/green cell ratio (normalised): actives lie on both sides, counts scaled to control wells, 1 = unselective
# [10] = viability loss with induced miR-34 in A549 – imaging, A549 dox-inducible miR-34, nuclei and caspase counts, primary screen (AID 1347080;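 active = compounds whose cell count with miR-34 switched on is under 0.7 times the count with it off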); settings: A549 miR-34 inducible, Hoechst nuclei count, 48 h
# [11] = MELAS cybrid and Rieske KO viability enhancers – cell-based, MELAS cybrids, Rieske KO mouse fibroblasts, CellTiter-Glo, primary screen (AID 1508586;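 active = mean z-score across replicates of 1.96 or higher in either the MELAS or the Rieske mutant cell line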;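 note: z relative to plate mean and SD of compound and empty wells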); settings: low glucose
# [12] = biological target: NAD(+) hydrolase SARM1 (Homo sapiens) (UniProt Q6SZW1); assay: blocking NAD cleavage by SARM1 SAM-TIR – cell lysate, NAD-Glo luminescence (AID 1508614;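 active = compound whose remaining NAD level is above about 45 nM, limit read from the data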;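 note: higher remaining NAD means stronger inhibition of SARM1 NADase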); settings: SAM-TIR HEK293T lysate NADase, at 1 µM, stronger effect = higher value
# [13] = growth inhibition, single agent or in combination, cell-based, chromothripsis tumors, cisplatin or BGB combos (AID 1671449); settings: LFS_MB_P medulloblastoma cells;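 note: cells exposed for 96 hours; 0% = vehicle DMSO and 100% = killing by high DMSO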
# [14] = growth inhibition, single agent and combos, cell-based, chromothripsis tumors, cisplatin or BGB combos (AID 1671450); settings: HDN33 neuroblastoma cells, stronger effect = higher value;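 note: cells exposed to compound for four days; 0% = vehicle DMSO and 100% = cell killing by high DMSO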
# [15] = growth inhibition, single agents and combos, ICB984, cell-based, cisplatin or BGB combos, synergistic combos for chromothripsis tumors (AID 1671451; call rule not given here;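 note: cells exposed for 96 hours before readout; 0% = vehicle DMSO and 100% = killing by high DMSO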); settings: ICB984 medulloblastoma cells, drug combinations, stronger effect = higher value
# [16] = growth inhibition, single agents and combos, HTB85, cell-based, BGB or cisplatin IC20 combos, synergistic combos for chromothripsis tumors (AID 1671453); settings: HTB85 osteosarcoma cells, drug combinations, stronger effect = higher value;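 note: cells exposed for 96 hours before readout; 0% = vehicle DMSO and 100% = high DMSO killing control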
# [17] = growth inhibition, MDA-MB-436, cell-based, BGB or cisplatin combos, synergistic combos for chromothripsis tumors (AID 1671458; call rule not given here;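 note: cells exposed for 96 hours; 0% = vehicle DMSO and 100% = killing by high DMSO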); settings: MDA-MB-436 breast carcinoma growth inhibition, drug combinations, stronger effect = higher value
# [18] = measured here: epithelial PC-3E GFP cell survival
# [19] = measured here: mesenchymal TEM4-18 mCherry cell survival
# [20] = stronger effect = lower value, cell number ratio, induced over uninduced
# [21] = measured here: relative caspase fold change +Dox/-Dox
# [22] = measured here: total cells with miR-34 induction, stronger effect = lower value
# [23] = measured here: total cells without miR-34 induction
# [24] = MELAS cybrid survival, CellTiter-Glo 48 h, stronger effect = higher value
# [25] = Rieske KO mouse fibroblast survival, CellTiter-Glo 72 h
# [26] = at 0.5 µM, stronger effect = higher value
# [27] = measured here: combination with BGB IC20, at 0.005 µM
# [28] = measured here: combination with BGB IC40, at 0.005 µM
# [29] = measured here: combination with BGB IC40, at 0.05 µM
# [30] = measured here: combination with cisplatin, at 0.5 µM, stronger effect = higher value
# [31] = measured here: combination with cisplatin, at 5 µM, stronger effect = higher value
# [32] = measured here: with BGB IC20 combination, at 0.5 µM
# [33] = measured here: with cisplatin IC20 combination, at 0.5 µM
# [34] = measured here: 5 uM single agent, at 5 µM
# [35] = measured here: with BGB IC20, at 0.5 µM
# [36] = measured here: with BGB IC20, at 5 µM
# [37] = measured here: with cisplatin IC20, at 0.5 µM
# [38] = measured here: with cisplatin IC20, at 5 µM
# [39] = measured here: BGB combination, at 0.5 µM
# [40] = measured here: BGB combination, at 5 µM
# [41] = measured here: cisplatin combination, at 0.5 µM
# [42] = measured here: cisplatin combination, at 5 µM
# Sequence of NAD(+) hydrolase SARM1 (Homo sapiens) (Q6SZW1 whole entry, looked up): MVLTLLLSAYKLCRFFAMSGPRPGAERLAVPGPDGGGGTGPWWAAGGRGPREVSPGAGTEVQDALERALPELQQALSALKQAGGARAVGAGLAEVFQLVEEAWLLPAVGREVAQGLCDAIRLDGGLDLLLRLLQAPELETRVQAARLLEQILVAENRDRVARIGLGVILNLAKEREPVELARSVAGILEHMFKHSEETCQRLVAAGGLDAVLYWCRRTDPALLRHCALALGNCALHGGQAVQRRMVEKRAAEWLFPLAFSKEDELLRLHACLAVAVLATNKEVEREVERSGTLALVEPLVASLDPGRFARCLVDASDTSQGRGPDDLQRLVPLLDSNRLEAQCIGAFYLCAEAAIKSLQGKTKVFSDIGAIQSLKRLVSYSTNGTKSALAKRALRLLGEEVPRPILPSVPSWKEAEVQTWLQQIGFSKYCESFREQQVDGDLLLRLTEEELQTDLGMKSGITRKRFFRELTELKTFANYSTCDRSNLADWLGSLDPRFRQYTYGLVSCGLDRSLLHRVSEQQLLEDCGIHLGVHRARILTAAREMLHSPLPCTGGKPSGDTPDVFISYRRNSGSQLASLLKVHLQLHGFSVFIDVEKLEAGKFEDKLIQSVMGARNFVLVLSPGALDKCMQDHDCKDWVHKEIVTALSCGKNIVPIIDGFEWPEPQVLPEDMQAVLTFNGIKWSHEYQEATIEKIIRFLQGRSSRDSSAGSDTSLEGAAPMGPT
structure (smiles),measurement,setting,value
Nc1ccc2cc3ccc(N)cc3nc2c1,nuclear beta-catenin stimulation,[1]; at 10 µM,164% (active)
same,nuclear beta-catenin stimulation,"[1]; stimulation, at 2 µM",9.1%
same,insulin secretion stimulation,[2],24% (active)
same,viability decrease,[3],42% (active)
same,tube area decrease,[4],-95.9% (inactive)
same,GLP1 secretion stimulation,[5],11.8% (inactive)
same,inhibition of viability,[6],104% (active)
same,viability decrease (inhibition),[7],106% (active)
same,viability decrease (inhibition),[8],45.9% (active)
same,red/green cell ratio (normalised),[9],0.58 (inactive)
same,normalised cell number,[9]; [18],0.74
same,normalised cell number,[9]; [19],0.43
same,fold change,[10]; [20],0.846 (inactive) and 0.958 (inactive)
same,fold change,[10]; [21],0.821 and 1.18
same,cell count,[10]; [22],1150 and 2160
same,cell count,[10]; [23],1360 and 2260
same,z-score,[11]; [24],2.13 (active)
same,z-score,[11]; [25],-2.97
same,remaining NAD,[12],10 nM (inactive)
same,inhibition,[13]; [26],-32.2% (inactive)
same,inhibition,[13]; [27],13.5%
same,inhibition,[13]; [28],-11.3%
same,inhibition,[13]; [29],22.5%
same,inhibition,[13]; [30],-47.3%
same,inhibition,[13]; [31],91.6%
same,inhibition,"[14]; BGB combo, at 5 µM",96.4%
same,inhibition,[14]; at 0.5 µM,-6.06% (inactive)
same,inhibition,"[14]; cisplatin combo, at 5 µM",99.6%
same,inhibition,[14]; [32],5.24%
same,inhibition,[14]; [33],-17.9%
same,inhibition,"[14]; single agent, at 5 µM",97.6%
same,inhibition,"[15]; BGB IC20 combo, at 0.005 µM",-22.1%
same,inhibition,"[15]; BGB IC40 combo, at 0.005 µM",-20.5%
same,inhibition,"[15]; BGB IC40 combo, at 0.05 µM",98.8%
same,inhibition,[15]; at 0.5 µM,-20.2% (inactive)
same,inhibition,"[15]; cisplatin combo, at 0.05 µM",98.8%
same,inhibition,"[15]; cisplatin combo, at 0.5 µM",-22.1%
same,inhibition,"[15]; cisplatin combo, at 5 µM",-11.1%
same,inhibition,[15]; [34],-9.35%
same,inhibition,[16]; at 0.5 µM,-33.1% (inactive)
same,inhibition,[16]; [35],-40.6%
same,inhibition,[16]; [36],79.3%
same,inhibition,[16]; [37],-43.3%
same,inhibition,[16]; [38],99.3%
same,inhibition,"[16]; single agent, at 5 µM",84.4%
same,inhibition,[17]; at 0.5 µM,7.24% (inactive)
same,inhibition,[17]; [39],-0.519%
same,inhibition,[17]; [40],92.2%
same,inhibition,[17]; [41],-19.4%
same,inhibition,[17]; [42],97.5%
O=c1cc[nH]c(=O)[nH]1,nuclear beta-catenin stimulation,[1]; at 10 µM,2.3% (inactive)
same,nuclear beta-catenin stimulation,"[1]; stimulation, at 2 µM",0.3%
same,insulin secretion stimulation,[2],0% (inactive)
same,viability decrease,[3],0.75% (inactive)
same,tube area decrease,[4],-14.5% (inactive)
same,GLP1 secretion stimulation,[5],-2.6% (inactive)
same,inhibition of viability,[6],1% (inactive)
same,viability decrease (inhibition),[7],8% (inactive)
same,viability decrease (inhibition),[8],3.55% (inactive)
same,red/green cell ratio (normalised),[9],1.11 (inactive)
same,normalised cell number,[9]; [18],1.05
same,normalised cell number,[9]; [19],1.16
same,fold change,[10]; [20],0.956 (inactive) and 0.943 (inactive)
same,fold change,[10]; [21],0.736 and 0.726
same,cell count,[10]; [22],8740 and 8670
same,cell count,[10]; [23],9140 and 9190
same,z-score,[11]; [24],-0.276 (inactive)
same,z-score,[11]; [25],-0.187
same,remaining NAD,[12],10 nM (inactive)
same,inhibition,[13]; [26],-22.6% (inactive)
same,inhibition,[13]; [27],-16.6%
same,inhibition,[13]; [28],-38.5%
same,inhibition,[13]; [29],-9.29%
same,inhibition,[13]; [30],-28.9%
same,inhibition,[13]; [31],-19.9%
same,inhibition,"[14]; BGB combo, at 5 µM",-47.9%
same,inhibition,[14]; at 0.5 µM,-41.6% (inactive)
same,inhibition,"[14]; cisplatin combo, at 5 µM",-56.4%
same,inhibition,[14]; [32],-36.5%
same,inhibition,[14]; [33],-23.5%
same,inhibition,"[14]; single agent, at 5 µM",-52%
same,inhibition,"[15]; BGB IC20 combo, at 0.005 µM",-14.6%
same,inhibition,"[15]; BGB IC40 combo, at 0.005 µM",-47.1%
same,inhibition,"[15]; BGB IC40 combo, at 0.05 µM",-28.5%
same,inhibition,[15]; at 0.5 µM,-27% (inactive)
same,inhibition,"[15]; cisplatin combo, at 0.05 µM",-28.5%
same,inhibition,"[15]; cisplatin combo, at 0.5 µM",-48.6%
same,inhibition,"[15]; cisplatin combo, at 5 µM",-27.5%
same,inhibition,[15]; [34],-5.8%
same,inhibition,[16]; at 0.5 µM,-37.5% (inactive)
same,inhibition,[16]; [35],-69.8%
same,inhibition,[16]; [36],-35.2%
same,inhibition,[16]; [37],-26.2%
same,inhibition,[16]; [38],-33.2%
same,inhibition,"[16]; single agent, at 5 µM",-19.7%
same,inhibition,[17]; at 0.5 µM,-27.5% (inactive)
same,inhibition,[17]; [39],-30.5%
same,inhibition,[17]; [40],-26.1%
same,inhibition,[17]; [41],-40.8%
same,inhibition,[17]; [42],-24%
